Source: PubChem BioAssay (NCI)
Compounds without any hit were thinned out: in the full panel of roughly 83,000, 20% have a hit.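 Negative percent growth values reflect cell death: -40 means 40% of the cells present at the start died, and -100 means all died.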 Unmarked numbers belong to inactive results. The source made the active and inactive calls. How the source made its calls: active means growth percent below 10; inactive means the rest.

Test system: SK-OV-3 ovarian
Test: NCI-60 one-dose screen, 48 h (100 = growth as untreated, 0 = no growth, -100 = all killed)
Details: 10 µM unless noted

Row | Structure (SMILES) | growth
1 | N#Cc1c(N)nc(NCCO)nc1-c1ccc(F)cc1 | 84.9%
2 | CC/C=C\C[C@H](O)C/C=C1/C(=O)C=C[C@@H]1C/C=C\CCCCO | 83.2%
3 | FC(F)(F)c1cc(Nc2ccc3cc(OCCCN4CCOCC4)ccc3n2)ccc1Cl | 58.3%
4 | N#C/C(=C\c1ccc(Br)cc1)n1nnc2cc(F)c(F)cc21 | 62.5%
5 | CNC(=O)NCC1OC(n2cnc3c(NC(=O)Nc4ccccc4)ncnc32)C(O[Si](C)(C)C(C)(C)C)C1CC(=O)N(C)OC (centres undefined) | 40.7%
6 | CN(C)CC1C(=O)O[C@H]2[C@H]1CC/C(COC(=O)c1cc3ccccc3[nH]1)=C\CC[C@@]1(C)O[C@@H]21 (some centres undefined) | 65.1%
7 | S=C(Cc1ccc2c(c1)CCCC2)N1CCOCC1 | 98.2%
8 | Cc1cc(Cl)nc(NCc2cc(Nc3ccnc4cc(Cl)ccc34)ccc2F)n1 | 85.1%
9 | COC(=O)[C@]12CC[C@@H](C)[C@H](C)[C@@H]1C1=CC[C@@H]3[C@@]4(C)C(C=O)=C[C@@](C)(CO)[C@@H]4[C@H](O)C[C@@]3(C)[C@]1(C)CC2 | 3.19% (active)
10 | CCN1CCN(c2cc(C)nc(NCc3cc(Nc4ccnc5cc(Cl)ccc45)ccc3F)n2)CC1 | 87.5%
11 | C=CCOC1=CC(=O)c2ccccc2C1=O | 109%
12 | COc1ccc(-c2nc(SC(C)C)nc(NNC(N)=S)c2C#N)cc1 | 73%
13 | Cc1cc(C)c2c(-c3nnc(N)s3)cc(=O)oc2c1 | 108%
14 | Oc1c(CN2CCCC2)cc(COCc2ccc(Br)cc2)c2cccnc12 | -17.4% (active)
